Assay results as given in the supplement of paper PMC10981050.
Where “and” joins values, the source holds several entries; their conditions need not be identical. Equal values may be shown once. Where a name gives a salt, the structure may show the parent alone.

Legend:
Assay in all cases: cell viability relative to vehicle control; higher = less cytotoxic
Details in all cases: 10 µM
K562 = system: K562
Method in brief: (§1)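 CRISPR-edited SRSF2 P95 mutant and isogenic wild-type clones of four leukaemia lines were screened against Selleck bioactive, kinase and epigenetic probe libraries, with identity-inconsistent compounds removed. Compounds were acoustically dispensed into 384-well plates at a single 10 µM dose, with 2000 cells in 50 µL medium per well. After 48 h, supernatant was removed and CellTiter-Glo luminescence was read. Viability was expressed as percent of the on-plate DMSO vehicle control, analysed in Genedata Screener.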

MARIMO = system: MARIMO
Method in brief: as §1

MOLM14 = system: MOLM14
Method in brief: as §1

OCI-AML2 = system: OCI-AML2
Method in brief: as §1

CO/N=C(\C(=O)N[C@@H]1C(=O)N2C(C(=O)[O-])=C(C[n+]3ccn4ncccc43)CS[C@H]12)c1nsc(N)n1 [Cefozopran hydrochloride]
cell viability (K562; SRSF2 genotype: SRSF2 P95H/wt): 108% and 99.3% | cell viability (K562; SRSF2 genotype: SRSF2 wt/wt): 101% | cell viability (MARIMO; SRSF2 genotype: SRSF2 P95H/wt): 100% | cell viability (MARIMO; SRSF2 genotype: SRSF2 wt/wt): 114% | cell viability (MOLM14; SRSF2 genotype: SRSF2 P95H/wt): 99.4% | cell viability (MOLM14; SRSF2 genotype: SRSF2 wt/wt): 106% | cell viability (OCI-AML2; SRSF2 genotype: P95H/wt): 95.2% | cell viability (OCI-AML2; SRSF2 genotype: wt/wt): 95.9%

COc1ccc2c(Oc3ccc(NC(=O)c4c(C)n(CC(C)(C)O)n(-c5ccccc5)c4=O)nc3)ccnc2c1
cell viability (K562; SRSF2 genotype: SRSF2 P95H/wt): 46% and 69.9% | cell viability (K562; SRSF2 genotype: SRSF2 wt/wt): 50% | cell viability (MARIMO; SRSF2 genotype: SRSF2 P95H/wt): 84.8% | cell viability (MARIMO; SRSF2 genotype: SRSF2 wt/wt): 97.3% | cell viability (MOLM14; SRSF2 genotype: SRSF2 P95H/wt): 11% | cell viability (MOLM14; SRSF2 genotype: SRSF2 wt/wt): 10.7% | cell viability (OCI-AML2; SRSF2 genotype: P95H/wt): 27.8% | cell viability (OCI-AML2; SRSF2 genotype: wt/wt): 35.9%

Cc1cc(F)c(C(=O)Nc2cccc(-c3nncn3C(C)C)n2)cc1-n1cnc(C2CC2)c1 [Selonsertib (GS-4997)]
cell viability (K562; SRSF2 genotype: SRSF2 P95H/wt): 78.6% and 86.2% | cell viability (K562; SRSF2 genotype: SRSF2 wt/wt): 82% | cell viability (MARIMO; SRSF2 genotype: SRSF2 P95H/wt): 57.1% | cell viability (MARIMO; SRSF2 genotype: SRSF2 wt/wt): 72.1% | cell viability (MOLM14; SRSF2 genotype: SRSF2 P95H/wt): 63.5% | cell viability (MOLM14; SRSF2 genotype: SRSF2 wt/wt): 68.5% | cell viability (OCI-AML2; SRSF2 genotype: P95H/wt): 49.5% | cell viability (OCI-AML2; SRSF2 genotype: wt/wt): 62%

O=C1c2ccccc2C(=O)C1c1ccccc1 [Phenindione (Rectadione)]
cell viability (K562; SRSF2 genotype: SRSF2 P95H/wt): 103% and 98.4% | cell viability (K562; SRSF2 genotype: SRSF2 wt/wt): 105% | cell viability (MARIMO; SRSF2 genotype: SRSF2 P95H/wt): 105% | cell viability (MARIMO; SRSF2 genotype: SRSF2 wt/wt): 104% | cell viability (MOLM14; SRSF2 genotype: SRSF2 P95H/wt): 107% | cell viability (MOLM14; SRSF2 genotype: SRSF2 wt/wt): 106% | cell viability (OCI-AML2; SRSF2 genotype: P95H/wt): 101% | cell viability (OCI-AML2; SRSF2 genotype: wt/wt): 113%

Cc1ccc2nc(NCCN)c3ncc(C)n3c2c1
cell viability (K562; SRSF2 genotype: SRSF2 P95H/wt): 37.6% and 36.4% | cell viability (K562; SRSF2 genotype: SRSF2 wt/wt): 34.5% | cell viability (MARIMO; SRSF2 genotype: SRSF2 P95H/wt): 7.18% | cell viability (MARIMO; SRSF2 genotype: SRSF2 wt/wt): 3% | cell viability (MOLM14; SRSF2 genotype: SRSF2 P95H/wt): 1.38% | cell viability (MOLM14; SRSF2 genotype: SRSF2 wt/wt): 0.62% | cell viability (OCI-AML2; SRSF2 genotype: P95H/wt): 2.44% | cell viability (OCI-AML2; SRSF2 genotype: wt/wt): 13%

COc1cc2c(NC3CCN(C(C)C)CC3)nc(C3CCCCC3)nc2cc1OCCCN1CCCC1
cell viability (K562; SRSF2 genotype: SRSF2 P95H/wt): 5.7% and 1.99% | cell viability (K562; SRSF2 genotype: SRSF2 wt/wt): 3.43% | cell viability (MARIMO; SRSF2 genotype: SRSF2 P95H/wt): 1.5% | cell viability (MARIMO; SRSF2 genotype: SRSF2 wt/wt): 1.11% | cell viability (MOLM14; SRSF2 genotype: SRSF2 P95H/wt): 0.34% | cell viability (MOLM14; SRSF2 genotype: SRSF2 wt/wt): 0.42% | cell viability (OCI-AML2; SRSF2 genotype: P95H/wt): 0.27% | cell viability (OCI-AML2; SRSF2 genotype: wt/wt): 0.2%

CC(C)CCCC(C)CCCC(C)CCCCC(C)CCCC(C)CCCC(C)C (stereo not given) [Squalane]
cell viability (K562; SRSF2 genotype: SRSF2 P95H/wt): 109% and 97% | cell viability (K562; SRSF2 genotype: SRSF2 wt/wt): 108% | cell viability (MARIMO; SRSF2 genotype: SRSF2 P95H/wt): 105% | cell viability (MARIMO; SRSF2 genotype: SRSF2 wt/wt): 106% | cell viability (MOLM14; SRSF2 genotype: SRSF2 P95H/wt): 103% | cell viability (MOLM14; SRSF2 genotype: SRSF2 wt/wt): 108% | cell viability (OCI-AML2; SRSF2 genotype: P95H/wt): 103% | cell viability (OCI-AML2; SRSF2 genotype: wt/wt): 100%

CCCCC1=NC2(CCCC2)C(=O)N1Cc1ccc(-c2ccccc2-c2nnn[nH]2)cc1 [Irbesartan (Avapro)]
cell viability (K562; SRSF2 genotype: SRSF2 P95H/wt): 85.5% and 88.8% | cell viability (K562; SRSF2 genotype: SRSF2 wt/wt): 86.3% | cell viability (MARIMO; SRSF2 genotype: SRSF2 P95H/wt): 88.7% | cell viability (MARIMO; SRSF2 genotype: SRSF2 wt/wt): 101% | cell viability (MOLM14; SRSF2 genotype: SRSF2 P95H/wt): 90% | cell viability (MOLM14; SRSF2 genotype: SRSF2 wt/wt): 85.5% | cell viability (OCI-AML2; SRSF2 genotype: P95H/wt): 95.7% | cell viability (OCI-AML2; SRSF2 genotype: wt/wt): 94.1%

COc1cc2c(=O)c3c(O)c([C@@H]4O[C@H](CO[C@@H]5OC[C@](O)(CO)[C@H]5O)[C@@H](O)[C@H](O)[C@H]4O)c(O)cc3oc2cc1O [Polygalaxanthone III]
cell viability (K562; SRSF2 genotype: SRSF2 P95H/wt): 99.2% and 105% | cell viability (K562; SRSF2 genotype: SRSF2 wt/wt): 98% | cell viability (MARIMO; SRSF2 genotype: SRSF2 P95H/wt): 100% | cell viability (MARIMO; SRSF2 genotype: SRSF2 wt/wt): 98.8% | cell viability (MOLM14; SRSF2 genotype: SRSF2 P95H/wt): 101% | cell viability (MOLM14; SRSF2 genotype: SRSF2 wt/wt): 98.4% | cell viability (OCI-AML2; SRSF2 genotype: P95H/wt): 105% | cell viability (OCI-AML2; SRSF2 genotype: wt/wt): 97.3%

CC1=C(C(=O)Nc2cc3cn[nH]c3cc2F)C(c2ccc(C(F)(F)F)cc2)CC(=O)N1 (stereo not given)
cell viability (K562; SRSF2 genotype: SRSF2 P95H/wt): 99.9% and 96.7% | cell viability (K562; SRSF2 genotype: SRSF2 wt/wt): 95.3% | cell viability (MARIMO; SRSF2 genotype: SRSF2 P95H/wt): 89.1% | cell viability (MARIMO; SRSF2 genotype: SRSF2 wt/wt): 98.6% | cell viability (MOLM14; SRSF2 genotype: SRSF2 P95H/wt): 36.8% | cell viability (MOLM14; SRSF2 genotype: SRSF2 wt/wt): 91.7% | cell viability (OCI-AML2; SRSF2 genotype: P95H/wt): 23.6% | cell viability (OCI-AML2; SRSF2 genotype: wt/wt): 42.9%
